Assay [1] in a line: Her2 expression decrease, cell viability multiplex – SKBR3 breast tumor cells, AlphaScreen, ATP viability, primary screen (AID 461).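 On Her2 level: lower value means less Her2 protein in the cells.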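 On viability: percent of carrier control wells set as 100% viability.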 As to conditions: SKBR3 Her2 protein level, 18-24 h, measured here: SKBR3 viability, ATP luminescence, at 10 µM. (In general: In Alpha technology, singlet oxygen from a donor bead excites a nearby acceptor bead.)
The target in assay [2] is Receptor tyrosine-protein kinase erbB-2 (Homo sapiens) (UniProt P04626). The description is as above. As to conditions: 18-24 h, at 10 µM, stronger effect = lower value.
Assay [3] can be described thus: reduced viability of SK-BR-3 breast cancer cells – cell-based, 24 h, human, pilot screen (AID 572;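 active means viability at or below 10% of carrier control in both of two separate runs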;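 further: compound exposure lasted between 18 and 24 h rather than exactly 24 h; 100% = carrier-treated control wells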). As to conditions: SK-BR-3 viability, CellTiter-Glo luminescence, at 10 µM, stronger effect = lower value. A general note: In ATP-based viability assays light output follows the ATP content of the culture.
Assay [4] in a line: HUVEC growth inhibition – cell-based, human, primary screen (AID 575;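 active means viability at or below 30% in both replicate assays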;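 further: 100% = median of untreated cell wells with 0.1% DMSO on each plate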). As to conditions: HUVEC proliferation, CellTiter-Glo luminescence, 72 h; at 10 µM; stronger effect = lower value.
A short description of assay [5]: H69AR cell proliferation blockers – human, duplicate replicates, primary screen (AID 580;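 active means viability at or under a set limit in both replicates, limit being median viability minus 3 SD, cut at about 48% in these data, passing the limit was not always enough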;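 further: 100% = mean luminescence of untreated wells and 0% = no signal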). As to conditions: H69AR lung tumor cells viability, ATP luminescence, 72 h; at 10 µM; stronger effect = lower value.
Assay [6] can be described thus: MRP1 drug-resistance reversers in H69AR cells – cell-based, doxorubicin co-treatment, pilot screen (AID 601;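 active means viability loss from added drug above about 55%, and viability with drug at most 40%, in both replicates, limit read from the data, passing the limit was not always enough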). Conditions: CellTiter-Glo, 72 h, at 10 µM; for differential viability (reversal): stronger effect = higher value.
Assay [7] in a line: yeast transport mutant growth inhibition pilot in 384-well plates, post-Golgi transport modulator project (AID 636; in the data active means inhibition above about 31%). As to conditions: absorbance 615 nm, about 18 h, stronger effect = higher value.
Assay [8] can be described thus: growth suppression of yeast trafficking mutant, preliminary HTS, modulators of trafficking downstream of Golgi apparatus project, 1536-format plate, OD 615 nm (AID 637; in the data active means inhibition above about 30%). As to conditions: yeast transport mutant growth, absorbance 615 nm, 18 h; stronger effect = higher value.
A short description of assay [9]: S. cerevisiae growth inhibition in permissive medium (OD615), pilot counter-assay for S. cerevisiae lifespan shortening project, permissive growth control (AID 705;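 active means growth inhibition above 25% in both replicates, a cutoff set 3 SD above the mean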). As to conditions: OD615, 24 h, at 10 µM, stronger effect = higher value.
Assay [10] is described as follows: S. cerevisiae growth inhibition in restrictive medium, OD615, pilot screen, restrictive growth control, yeast lifespan reduction project (AID 706;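 active means growth inhibition above a set limit, 3 SD over mean compound inhibition, in both replicates, cut at about 43% in these data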;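 further: modified DeaD lifespan yeast strain shifted to restrictive glucose medium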). As to conditions: OD615, 48 h, at 10 µM, stronger effect = higher value.
Assay [11] in a line: doxorubicin toxicity protection in MRP-1 cells – H69AR cells, CellTiter-Glo, duplicate, MRP-1 activator project, pilot screen (AID 807;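 active means viability increase at or above a cutoff of the median across tested compounds plus 3 SD, cut at about 8.5% in these data, passing the limit was not always enough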;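 further: compound pretreatment 18-22 h then 72 h combined with doxorubicin; 0% = doxorubicin alone and 100% = vehicle without doxorubicin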). Conditions: H69AR viability with doxorubicin, CellTiter-Glo luminescence; at 10 µM; stronger effect = higher value.
Assay [12] in a line: viability of HCT116 without oncogenic beta-catenin – human colon tumor cells, pilot screen (AID 823;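 active means cell viability at or below a set limit in both duplicate runs, the limit being the all-compound median minus 4 SD, cut at about 23% in these data, passing the limit was not always enough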;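 further: 0% = wells killed by 20 µM Hyamine and 100% = untreated DMSO cell wells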). As to conditions: HCT116 beta-catenin knockout viability, CellTiter-Glo, 60 h; at 10 µM; stronger effect = lower value.
A short description of assay [13]: viability of PTEN-null HCT116 cells – cell-based, HCT116 clonal line, CellTiter-Glo, pilot screen (AID 824;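 active means viability at or below 27.92% in each of two runs, the all-compound median minus 4 SD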;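 further: 0% = 20 µM Hyamine control and 100% = vehicle cell control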). Conditions: HCT116 PTEN-deleted viability, 60 h, at 10 µM, stronger effect = lower value.
Assay [14] can be described thus: RAM pathway blockade in budding yeast – dse1pr::URA3 reporter, 5-FOA selection, pilot screen (AID 869;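 active means inhibition over a set limit, the all-compound mean plus 3 SD, in both replicate runs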;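 further: 0% = DMSO wells with no growth and 100% = 10 µM 1-NA-PP1 with full growth; RAM network block rescues cells from 5-FOA so hits raise OD615 growth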). As to conditions: S. cerevisiae dse1pr::URA3 5-FOA growth, OD615, 2 d; at 10 µM; stronger effect = higher value; strain carries analog-sensitive mutant Cbk1 kinase.
Assay [15] can be described thus: RAM signaling pathway blockade in yeast – S. cerevisiae, Pdr1DBD-CYC8 efflux-inhibited sensitized strain, primary screen (AID 1298;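 active means RAM network inhibition above 8.4% in each of two replicates, 3 SD over the compound average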;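 further: 0% = DMSO untreated cells without growth and 100% = 10 µM 1-NA-PP1 full growth; higher means more yeast growth rescued from 5-FOA killing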). As to conditions: S. cerevisiae cbk1-as DSE1-URA3 strain, 5-FOA growth OD615, 2 d; at 50 µM; stronger effect = higher value.
[16] abbreviates: H69AR cells + 2 uM doxorubicin, measured here: viability with 2 uM doxorubicin, stronger effect = lower value.
Where [17] appears, read: H69AR cells, compound alone cytotoxicity.

The text below walks through data of PubChem BioAssay.

Records with an inconclusive call do not appear. The source made the active and inactive calls.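 How the source made its calls, unless noted: active means Her2 level under about 52% in both replicate screens, with viability over 70% of control (limit read from the data); inconclusive means Her2 under the limit in one screen only, or viability under 70%; inactive means Her2 level above the set limit.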

Chain of Receptor tyrosine-protein kinase erbB-2 (Homo sapiens) (P04626 whole entry, looked up): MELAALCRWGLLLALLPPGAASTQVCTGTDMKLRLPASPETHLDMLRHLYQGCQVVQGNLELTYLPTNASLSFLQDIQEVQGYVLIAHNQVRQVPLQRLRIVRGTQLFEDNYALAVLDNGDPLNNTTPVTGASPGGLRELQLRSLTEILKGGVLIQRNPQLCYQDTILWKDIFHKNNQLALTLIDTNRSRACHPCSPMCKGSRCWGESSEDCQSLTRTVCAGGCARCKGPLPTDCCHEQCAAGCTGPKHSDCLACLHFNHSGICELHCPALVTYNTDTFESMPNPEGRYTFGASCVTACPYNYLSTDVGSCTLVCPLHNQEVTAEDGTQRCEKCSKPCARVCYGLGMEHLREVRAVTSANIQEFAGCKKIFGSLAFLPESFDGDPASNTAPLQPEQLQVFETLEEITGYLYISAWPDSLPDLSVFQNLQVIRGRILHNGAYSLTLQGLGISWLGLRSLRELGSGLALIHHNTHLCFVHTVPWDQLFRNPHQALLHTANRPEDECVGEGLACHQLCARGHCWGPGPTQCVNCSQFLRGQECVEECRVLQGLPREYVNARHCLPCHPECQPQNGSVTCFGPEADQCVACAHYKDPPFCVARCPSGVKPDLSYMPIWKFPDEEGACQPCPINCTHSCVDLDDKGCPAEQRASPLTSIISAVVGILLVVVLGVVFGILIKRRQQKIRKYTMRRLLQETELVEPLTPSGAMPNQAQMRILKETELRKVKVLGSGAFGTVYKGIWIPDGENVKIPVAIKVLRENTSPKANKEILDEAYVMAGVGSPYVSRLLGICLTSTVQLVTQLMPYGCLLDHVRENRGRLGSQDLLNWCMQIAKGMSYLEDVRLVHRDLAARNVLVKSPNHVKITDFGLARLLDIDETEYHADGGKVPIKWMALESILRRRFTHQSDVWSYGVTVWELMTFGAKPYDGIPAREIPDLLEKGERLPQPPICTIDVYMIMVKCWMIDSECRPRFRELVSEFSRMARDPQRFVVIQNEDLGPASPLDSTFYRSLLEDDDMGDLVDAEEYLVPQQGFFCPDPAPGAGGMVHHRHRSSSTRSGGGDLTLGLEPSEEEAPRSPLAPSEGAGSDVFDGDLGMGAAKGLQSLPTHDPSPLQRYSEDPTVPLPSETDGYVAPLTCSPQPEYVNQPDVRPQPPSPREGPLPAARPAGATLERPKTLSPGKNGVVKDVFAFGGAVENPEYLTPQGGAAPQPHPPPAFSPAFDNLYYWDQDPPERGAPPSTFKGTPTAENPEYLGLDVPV

Broadly, the viability is a read-out of living cells in per cent, often relative to untreated cells. For orientation: inhibition means the change of the read-out against control, counted positive when it falls. Take `CCOC(=O)N1CCN(c2cc(=O)n(-c3ccccc3Cl)c(=O)[nH]2)CC1`: the viability was 98.5% in [1]; 98.5% (inactive) in assay [3]; 100% (inactive) in assay [4]; 86.9% (inactive) in [5]; 90.1% in assay [6] (setting [16]); 86.9% in assay [6] (setting [17]). The viability in assay [12] is 96.8% (inactive); in [13] it was 105% (inactive). Besides, the Her2 level in [2] was 124% (inactive). In [6] (H69AR cells + 2 uM doxorubicin), the differential viability (reversal) was -3.22% (inactive). The inhibition in assay [7] is 0.27% (inactive); in assay [8], 12.5% (inactive); in assay [14], 0.77% (inactive). Besides, the growth inhibition in assay [9] was -9.94% (inactive); in assay [10], -0.995% (inactive). The viability increase in assay [11] is 1.69% (inactive). The RAM network inhibition in assay [15] is 4.58% (inactive).

For the molecule `CCOC(=O)N1CCC(NC(=O)C2CCN(S(=O)(=O)c3cccc4cccnc34)CC2)CC1`, the viability was 90.5% in assay [1]; 90.5% (inactive) in assay [3]; 97.6% (inactive) in [4]; 94.8% (inactive) in [5]; 101% in assay [6] (setting [16]); 94.8% in assay [6] (setting [17]). The viability in assay [12] is 91.4% (inactive); in [13] it was 92.9% (inactive). Further, the Her2 level in assay [2] is 97.5% (inactive). Besides, the differential viability (reversal) in assay [6] (H69AR cells + 2 uM doxorubicin) was -6.25% (inactive). Besides, the inhibition in assay [7] was -3.07% (inactive); in assay [8], -3.33% (inactive); in assay [14], 1.02% (inactive). Moreover, the results for the growth inhibition in assay [9] and in assay [10] were -5.04% (inactive) and 3.31% (inactive), respectively. Besides, the viability increase in assay [11] was 0.29% (inactive). Moreover, in [15], the RAM network inhibition was 1.81% (inactive).

On to `CCOC(=O)N1CCC(NC(=O)c2cc3c(=O)n(C)c4ccccc4c3n2C)CC1`, for which the viability in [1] was 88%; in [3], 88% (inactive); in assay [4] it was 71.3% (inactive); in assay [5], 73.1% (inactive); in [6] (setting [16]), 77.3%; in [6] (setting [17]), 73.1%. For the same molecule, the figures for the viability in [12] and in assay [13] were 80.2% (inactive) and 84.5% (inactive), respectively. Further, in assay [2], the Her2 level was 94% (inactive). Moreover, the differential viability (reversal) in assay [6] (H69AR cells + 2 uM doxorubicin) is -4.2% (inactive). The inhibition in assay [7] was -2.67% (inactive); in assay [8] it was -1.17% (inactive); in assay [14] it was 2.96% (inactive). Moreover, the growth inhibition in [9] was -11.7% (inactive); in [10], -13% (inactive). In assay [11], the viability increase was -3.46% (inactive). Besides, the RAM network inhibition in assay [15] is 9.59% (inactive).

In the case of `N#Cc1cc2c(nc1SCC(=O)N1CCCCC1)CCCC2`, the viability in assay [1] is 85%; in assay [3] it was 85% (inactive); in assay [4] it was 88.3% (inactive); in [5], 87.6% (inactive); in assay [6] (setting [16]), 86.4%; in assay [6] (setting [17]), 87.6%. The viability was 93% (inactive) in [12] and 91.3% (inactive) in [13]. Besides, the Her2 level in [2] was 130% (inactive). The differential viability (reversal) in assay [6] (H69AR cells + 2 uM doxorubicin) is 1.21% (inactive). Moreover, the figures for the inhibition in assay [7], in assay [8] and in assay [14] were 3.51% (inactive), -6.67% (inactive) and 3.67% (inactive), respectively. Also, the growth inhibition in [9] was -16.8% (inactive); in assay [10], -1.56% (inactive). Besides, in assay [11], the viability increase is -1.73% (inactive). Further, the RAM network inhibition in [15] was 2.13% (inactive).

Turning to `COc1ccc(C2C(C(C)=O)=C(C)N=c3s/c(=C/c4ccc5c(c4)OCO5)c(=O)n32)cc1` (stereo not drawn), the viability was 85% in [1]; 85% (inactive) in assay [3]; 91.7% (inactive) in assay [4]; 112% (inactive) in [5]; 94.4% in [6] (setting [16]); 112% in assay [6] (setting [17]). In addition, the viability is 90.1% (inactive) in assay [12] and 83.9% (inactive) in [13]. In assay [2], the Her2 level was 97.5% (inactive). Moreover, the differential viability (reversal) in [6] (H69AR cells + 2 uM doxorubicin) was 17.7% (inactive). In addition, the inhibition was -7.81% (inactive) in [7], -3.49% (inactive) in assay [8] and 0.93% (inactive) in assay [14]. For the same molecule, the growth inhibition is -11.4% (inactive) in assay [9] and -17.4% (inactive) in assay [10]. The viability increase in assay [11] was 3.84% (inactive). Moreover, in [15], the RAM network inhibition is -0.74% (inactive).

As for `COc1cccc(C(=O)OCn2nnc3ccccc3c2=O)c1OC`, the viability in [1] is 85.5%; in assay [3], 85.5% (inactive); in assay [4], 97.7% (inactive); in assay [5] it was 86.9% (inactive); in [6] (setting [16]), 109%; in [6] (setting [17]) it was 86.9%. Besides, the viability in [12] is 96.5% (inactive); in assay [13] it was 99.9% (inactive). Moreover, the Her2 level in assay [2] is 102% (inactive). The differential viability (reversal) in assay [6] (H69AR cells + 2 uM doxorubicin) was -22% (inactive). Further, the inhibition in assay [7] is -2.67% (inactive); in assay [8], -3.67% (inactive); in [14], 2.57% (inactive). Besides, the growth inhibition in assay [9] is 8.45% (inactive); in assay [10], 5.07% (inactive). Further, in assay [11], the viability increase was 0.09% (inactive). Further, the RAM network inhibition in [15] was -0.62% (inactive).

For the molecule `CC(C)n1c(CN2CCN(C)CC2)nc2c1c(=O)n(C)c(=O)n2C`, the viability is 95.5% in [1]; 95.5% (inactive) in [3]; 93.8% (inactive) in assay [4]; 98.5% (inactive) in assay [5]; 89.2% in assay [6] (setting [16]); 98.5% in assay [6] (setting [17]). Also, the viability was 101% (inactive) in assay [12] and 103% (inactive) in assay [13]. Also, the Her2 level in [2] is 86% (inactive). For the same molecule, the differential viability (reversal) in assay [6] (H69AR cells + 2 uM doxorubicin) was 9.28% (inactive). Also, the figures for the inhibition in [7], in assay [8] and in assay [14] were -7.57% (inactive), 1.8% (inactive) and 0.885% (inactive), respectively. The growth inhibition is -7.82% (inactive) in [9] and 4.92% (inactive) in assay [10]. For the same molecule, the viability increase in assay [11] was 0.07% (inactive). In addition, in assay [15], the RAM network inhibition was 5.22% (inactive).

As to `O=C(Nc1ccncc1)c1cccc(F)c1`, the viability in assay [1] was 103%; in assay [3], 103% (inactive); in assay [4], 91.5% (inactive); in [5] it was 92% (inactive); in [6] (setting [16]), 92%; in assay [6] (setting [17]) it was 92%. In addition, the viability in [12] was 98.4% (inactive); in assay [13], 91.4% (inactive). For the same molecule, the Her2 level in assay [2] is 130% (inactive). For the same molecule, the differential viability (reversal) in assay [6] (H69AR cells + 2 uM doxorubicin) was -0.005% (inactive). For the same molecule, the inhibition in assay [7] is -3.08% (inactive); in [8] it was -2.33% (inactive); in [14], -0.02% (inactive). Further, the results for the growth inhibition in assay [9] and in assay [10] were -5.12% (inactive) and 3.45% (inactive), respectively. Moreover, in assay [11], the viability increase was -1.19% (inactive). Besides, in [15], the RAM network inhibition was 2.86% (inactive).

Consider `CC1=C(C(=O)OC(C)C)C(c2ccccn2)n2ncnc2N1` (stereo not drawn), for which the viability is 108% in [1]; 108% (inactive) in assay [3]; 89.5% (inactive) in assay [4]; 98.1% (inactive) in [5]; 92.1% in assay [6] (setting [16]); 98.1% in assay [6] (setting [17]). Moreover, the viability was 106% (inactive) in assay [12] and 99.5% (inactive) in assay [13]. Moreover, the Her2 level in assay [2] was 113% (inactive). In [6] (H69AR cells + 2 uM doxorubicin), the differential viability (reversal) is 6.04% (inactive). The inhibition was -3.2% (inactive) in assay [7], 0.83% (inactive) in assay [8] and 2.84% (inactive) in assay [14]. In addition, the growth inhibition was -5.88% (inactive) in assay [9] and -3.54% (inactive) in [10]. For the same molecule, the viability increase in assay [11] is -0.55% (inactive). In addition, the RAM network inhibition in assay [15] was 7.35% (inactive).
